Data reported in the supplement of paper PMC4371806.
Whole data set: some 2,300 compounds, median “plate-normalized OD600 growth (mean of duplicates)” near 0.29, cut for the lowest 2% near 0.22. For the sample, the lowest values were picked, then their nearest neighbours and some compounds at random.

Test system: Escherichia coli BW25113
Experiment: plate-normalized OD600 growth (mean of duplicates) (OD600 (normalized)); higher = more growth (less inhibition)
Settings: 10 µM
Protocol: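 E. coli BW25113 in LB (100 µl, 96-well, no shaking) was exposed to 10 µM of each compound from a ~30,000-member library and grown at 37°C for 24 h or 15°C for 48 h, in duplicate. Growth was read as OD600 and the duplicate ODs were normalized across screening plates to correct plate-to-plate variation. Hits were >3σ below the mean OD600 at 15°C and <2σ below the mean at 37°C.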

Row | SMILES | plate-normalized OD600 growth (temperature: 15°C, 48 h) | plate-normalized OD600 growth (temperature: 37°C, 24 h)
1 | NC(=O)C1CCN(CCC(=O)Nc2ccccc2)CC1 | 0.208 | 0.651
2 | CC(C)(C)S(=O)(=O)/C(C#N)=C/N1CCCCC1 | 0.267 | 0.62
3 | CC(=O)Nc1ccc(NC(=O)CSc2nnc(NS(C)(=O)=O)s2)cc1 | 0.252 | 0.63
4 | O=c1nc(-c2ccccc2)nc(-c2ccccc2)[nH]1 | 0.26 | 0.617
5 | Nc1nc(=Nc2ccccc2)n2c(n1)sc1ccccc12 | 0.243 | 0.61
6 | Nc1c(C(=O)c2ccc(Br)cc2)sc2nc(-c3cccs3)cc(C(F)(F)F)c12 | 0.142 | 0.578
7 | COc1ccccc1N=C(N)SCc1ccccc1 | 0.236 | 0.606
8 | CC(C)Nc1nc(Cl)nc(Nc2cccc(C(F)(F)F)c2)n1 | 0.262 | 0.62
9 | O=c1[nH]nc(-c2ccc(N3CCN(CCO)CC3)c([N+](=O)[O-])c2)c2ccccc12 | 0.242 | 0.616
10 | CC1(O)N(CCN)C(=O)OC12CCCCC2 (stereo not given) | 0.269 | 0.626
11 | COc1cc(O)ccc1/C=N/NC(=O)c1cccc([N+](=O)[O-])c1 | 0.248 | 0.614
12 | NNC(=O)c1cnn(-c2ccc(Cl)cc2)c1C(F)(F)F | 0.253 | 0.627
13 | O=[N+]([O-])c1cnc(Sc2n[nH]c(-c3cccs3)n2)s1 | 0.225 | 0.607
14 | O=C(Oc1ccc(N(C(=O)c2ccccc2)S(=O)(=O)c2cccs2)cc1)c1ccccc1 | 0.225 | 0.622
15 | O=C(NCc1csc(-c2cccs2)n1)C1=Cc2ccccc2OC1 | 0.243 | 0.593
16 | COc1ccc2[nH]c(C)c(CCNS(=O)(=O)c3cc(Cl)ccc3Cl)c2c1 | 0.249 | 0.606
17 | C/C(=C\C(=O)Nc1ccc(F)cc1)Nc1ccc(F)cc1 | 0.253 | 0.613
18 | COc1ccc(C2CC(=O)N2C2(C(=O)Nc3c(C)cccc3C)CCCCC2)cc1OC (stereo not given) | 0.24 | 0.605
19 | COc1ccc(Nc2nc(N/N=C/c3ccc(-c4cccc(C(=O)O)c4)o3)nc(Nc3ccccc3)n2)cc1 | 0.226 | 0.634
20 | CN(C)N=Nc1ccc(S(=O)(=O)NC(=O)Cc2ccccc2)cc1 | 0.24 | 0.612
21 | COc1ccc(CNCC2COc3ccccc3O2)cc1OC (stereo not given) | 0.26 | 0.638
22 | COc1cc(C(=S)N2CCCCC2)ccc1OC(=O)c1ccccc1 | 0.00796 | 0.606
23 | CCOc1ccc(NC(=O)CSc2nc(C)cc(COC)c2C#N)cc1 | 0.21 | 0.638
24 | CC(C)CC(=O)N(NC(=O)c1ccccc1)c1ccccc1 | 0.22 | 0.615

Row | SMILES | plate-normalized OD600 growth (temperature: 15°C, 48 h) | plate-normalized OD600 growth (temperature: 37°C, 24 h)
25 | COc1cc(C=NCc2ccco2)ccc1O | 0.242 | 0.622
26 | CC(C)(C)NC(=O)c1cc(NC(=O)C(F)(F)F)cc(NC(=O)C(F)(F)F)c1 | 0.234 | 0.605
27 | COc1ccc(Nc2nc(Cl)nc(NCCC3=CCCCC3)n2)cc1 | 0.257 | 0.602
28 | Cc1cccc(-n2c(C)cc(C=Nc3ccc(Cl)cc3O)c2C)c1 | 0.249 | 0.613
29 | COCc1cc(C)c2c(n1)sc1c2nc(C)n2c3ccccc3nc12 | 0.244 | 0.619
30 | COc1cc(Cl)c(Cl)cc1Cl | 0.251 | 0.604
31 | Cc1noc(N)c1C(N)=S | 0.247 | 0.612
32 | CCOC(=O)C(=CNNC(=O)c1ccccc1-n1cccc1)C(=O)OCC | 0.213 | 0.618
33 | c1ccc2c(c1)OCCCOc1ccccc1OCCCO2 | 0.251 | 0.607
34 | Clc1cccc(Cl)c1/C=N/Nc1nncc(-c2ccccc2)n1 | 0.186 | 0.641
35 | CCc1ccc(NC(=O)CSc2nnc3n(N)cnn23)cc1 | 0.238 | 0.609
36 | O=C1CC(NCc2ccco2)C(=O)N1c1ccc(OC(F)(F)Cl)cc1 (stereo not given) | 0.268 | 0.642
37 | CS/C(N)=N\N=C/c1c(F)cccc1Cl | 0.258 | 0.652
38 | Cc1c(NC(=O)c2ccc(N)cc2)c(=O)n(-c2ccccc2)n1C | 0.248 | 0.629
39 | O=C1C(Cl)=C(Oc2cc(Cl)c(Cl)cc2Cl)C(=O)c2ccccc21 | 0.211 | 0.613
40 | C=CCn1c(C(O)c2ccccc2)n[nH]c1=S (stereo not given) | 0.247 | 0.613
41 | N#C/C(=C\c1ccccc1Cl)c1nc2ccccc2[nH]1 | 0.26 | 0.624
42 | N#CCC(=O)N(Cc1ccccc1F)C(=O)NC1CCCCC1 | 0.263 | 0.647
43 | Clc1cccc(CN2CCN(Cc3ccco3)CC2)c1 | 0.237 | 0.636
44 | O=C(Nc1ccc(Cl)cc1Cl)c1cnccn1 | 0.245 | 0.607
45 | CCOC(=O)c1ccc(-n2nnnc2C(c2ccc(Cl)cc2Cl)N2CCOCC2)cc1 (stereo not given) | 0.241 | 0.645
46 | O=C1c2cccc3c(SCCO)ccc(c23)C(=O)N1CCc1ccccn1 | 0.265 | 0.634
47 | CC1COCCN1c1cc(N2CCCCC2C(F)(F)F)[nH]c(=O)c1 (stereo not given) | 0.265 | 0.635
48 | Cc1oc(CC(C)C)cc1C(=O)Nc1cccc(C(=O)O)c1 | 0.255 | 0.643

Row | SMILES | plate-normalized OD600 growth (temperature: 15°C, 48 h) | plate-normalized OD600 growth (temperature: 37°C, 24 h)
49 | Cc1c(Br)sc2ccc(Cl)cc12 | 0.247 | 0.612
50 | CC(=O)N(CC(=O)Nc1ccc(C)cc1)c1ccccc1 | 0.214 | 0.646
51 | O=[N+]([O-])c1ccc(OCCCOc2ccc([N+](=O)[O-])cc2)cc1 | 0.238 | 0.596
52 | Cc1nnsc1C(=O)Nc1ccc(CN2CCS(=O)(=O)CC2)cc1 | 0.244 | 0.614
53 | c1ccc(-c2cc3c(nn2)CCc2nonc2-3)cc1 | 0.27 | 0.648
54 | Cc1ccccc1COC(=O)c1ccc(-c2nnn(Cc3ccccc3C)n2)cc1 | 0.244 | 0.611
55 | CC(=O)c1cnn(-c2ccccc2)c1C | 0.259 | 0.623
56 | Cc1nn(CC(=O)NNC(=O)COc2ccc(Cl)cc2Cl)c(C)c1Br | 0.235 | 0.607
57 | O=C(Nc1ccc(F)c(Cl)c1)c1ccc(N2C(=O)/C(=C/c3ccccc3)N=C2c2ccccc2)cc1 | 0.238 | 0.653
58 | Cc1cc(=O)n2c(-c3ccc(Cl)cc3)csc2n1 | 0.239 | 0.607
59 | Nc1ccccc1C(=O)Nc1cc(C(=O)O)cc(C(=O)O)c1 | 0.232 | 0.625
60 | CC(C)(C)OC(=O)NC1CCN(C(=O)c2ccc(Cl)cc2Cl)CC1 | 0.244 | 0.629
61 | C/C(CC(=O)Nc1ccc(N(C)C)cc1)=N\NC(=O)COc1ccc(C)cc1 | 0.236 | 0.627
62 | COc1cccc(C2C3=C(CC(C)(C)CC3=O)OC(N)=C2[N+](=O)[O-])c1 (stereo not given) | 0.246 | 0.619
63 | O=C(O)CCCN1C(=O)C(=O)C(=C(O)c2ccccc2)C1c1ccc(Br)cc1 (stereo not given) | 0.226 | 0.646
64 | CCOC(=O)COc1nc(-c2ccccc2)cc(-c2ccccc2)c1C#N | 0.251 | 0.629
65 | O=[N+]([O-])c1ccc(-c2ncn[nH]2)cc1 | 0.209 | 0.607
66 | COC(=O)CSc1nc(N)cc(=O)[nH]1 | 0.247 | 0.605
67 | N#CCS(=O)(=O)c1cccs1 | 0.217 | 0.626
68 | COc1cc(S(=O)(=O)N2CCN(c3c(C)cccc3C)CC2)c(OC)cc1Cl | 0.253 | 0.617
69 | Cc1ccc(C=Nc2ccc(-c3ccc(N=Cc4ccc(C)o4)c(C)c3)cc2C)o1 | 0.224 | 0.622
70 | Cc1cc(O)c(C)c(O)c1/C=N/NC(=O)CNC(=O)c1ccco1 | 0.245 | 0.61
71 | NC(N)=NS(=O)(=O)c1ccc(NC(=O)C2CCCCC2)cc1 | 0.256 | 0.628
72 | Cc1ccc(N=Cc2ccc(Sc3nc4ccccc4s3)o2)cc1 | 0.245 | 0.625

Row | SMILES | plate-normalized OD600 growth (temperature: 15°C, 48 h) | plate-normalized OD600 growth (temperature: 37°C, 24 h)
73 | CCN(CC)C(=O)NC(=O)c1c(C)cc(Cl)nc1Cl | 0.243 | 0.63
74 | NC(=O)C1CCN(C(=O)c2ccco2)CC1 | 0.25 | 0.628
75 | COc1c(Cl)cnc(Cl)c1C(N)=O | 0.265 | 0.636
76 | CCC(C)(C)C1CCc2sc3nc[nH]c(=O)c3c2C1 (stereo not given) | 0.248 | 0.626
77 | O=C1/C(=C\c2ccccc2)N=C(c2ccccc2)N1CNc1nccs1 | 0.254 | 0.585
78 | O=C(CNC(=O)C(c1ccccc1)c1ccccc1)N/N=C/c1cc(Br)ccc1O | 0.237 | 0.617
79 | N/C(=N/OC(=O)c1ccccc1)c1ccc(-c2csnn2)cc1 | 0.252 | 0.6
80 | CCCCCCCCNC(=O)C(=O)Nc1cccc(F)c1 | 0.244 | 0.564
81 | CCOC(=O)C(=CNNc1ccnc2cc(Cl)ccc12)C(=O)OCC | 0.26 | 0.616
82 | O=C(O)c1oc(C(=O)O)c(OCc2ccccc2)c1OCc1ccccc1 | 0.263 | 0.637
83 | CCOc1cc(/C=N/n2cnc3sc4c(c3c2=O)CCCC4)cc(Br)c1OCc1ccc(Cl)cc1 | 0.245 | 0.619
84 | O=C1CCc2cccc3cccc1c23 | 0.235 | 0.604
85 | CCC(=O)Nc1nc2ccc(C)cc2s1 | 0.246 | 0.603
86 | CCc1c(C)nc2[nH]nc(-c3ccccc3C)n2c1=O | 0.245 | 0.626
87 | Cc1nnn(-c2nonc2N)c1C(=O)NNC(=O)c1ccc(Cl)c(Cl)c1 | 0.243 | 0.606
88 | Cc1ccc(N(C)C(=S)Nc2ccc3nc[nH]c(=O)c3c2)cc1C | 0.237 | 0.625
89 | NS(=O)(=O)c1ccc(-n2ncc3ccccc3c2=O)cc1 | 0.214 | 0.646
90 | C=CCn1c(CSc2ccccc2[N+](=O)[O-])n[nH]c1=S | 0.26 | 0.606
91 | CN1N=C(SCc2ccc(Cl)cc2Cl)Sc2c1cnn(C)c2=O | 0.25 | 0.591
92 | COc1cc(OC)c(C2C(C#N)=C(N)Oc3n[nH]c(-c4cccnc4)c32)cc1OC (stereo not given) | 0.244 | 0.612
93 | O=C(NCCSC1CCCCC1)c1ccco1 | 0.221 | 0.633
94 | COc1cc(CCNC(=O)OC(C)(C)C)c([S+]([O-])CSCc2ccccc2)cc1OC (stereo not given) | 0.238 | 0.613
95 | Cc1ccc(NC(=O)c2c3c(nc4ccccc24)CCCC3)cc1 | 0.239 | 0.614
